AmpC inh no detg: blocks E. coli AmpC beta-lactamase in detergent-free assay; AmpC nitrocefin hydrolysis, absorbance 480 nm, 0.0001% Triton; Potency, µM (top dose mostly 57.1 µM), without a hit: at the top dose activity change, negative = inhibition, usual class: inhibitors; 330,000 compounds, 0.52% hits;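 note: potency is the fitted concentration of half-maximal effect; plate controls were no compound for no effect and no enzyme for full effect; nearly all actives have a fitted effect of over 20% in size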
Target sequence (P00811 whole entry, looked up): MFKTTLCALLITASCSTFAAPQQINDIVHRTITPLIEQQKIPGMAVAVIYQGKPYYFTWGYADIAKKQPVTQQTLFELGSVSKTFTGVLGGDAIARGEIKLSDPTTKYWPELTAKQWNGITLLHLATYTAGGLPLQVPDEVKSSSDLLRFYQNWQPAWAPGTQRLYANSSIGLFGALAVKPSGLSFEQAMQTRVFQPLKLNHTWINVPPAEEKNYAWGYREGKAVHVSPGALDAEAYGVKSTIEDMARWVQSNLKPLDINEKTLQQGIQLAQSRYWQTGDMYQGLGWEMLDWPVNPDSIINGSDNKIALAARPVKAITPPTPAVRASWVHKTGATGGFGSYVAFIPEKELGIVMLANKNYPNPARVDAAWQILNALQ
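20 mM phosphate pH 7.0 + 0.01% (detergent screen) or 0.0001% Triton X-100; 5.3 nM AmpC reagent; cpd preinc 15 min RT; nitrocefin (800 uM stock) to start; A480 q20 s × 4 min; Activity was normalised to no-enzyme and no-compound control wells.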
FBPA Giardia inh: inhibitors of Giardia lamblia fructose-1,6-bisphosphate aldolase. A8B2U2. purified Giardia FBPA. Potency, µM (series often up to 59.6 µM), inactives show at the highest dose activity, negative = inhibition, usual class: inhibitors. 290,000 compounds, 0.71% hits; note: potency is the fitted concentration of half-maximal effect; % is set by controls: 0 for no effect and ±100 for the full control effect; nearly all actives have a fitted effect of over 55% in size
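Giardia FBPA (40 nM reagent) was preincubated 10 min at RT with compound (up to 57.5 uM final), then substrate plus GAPDH/TPI/NAD/arsenate coupling system with diaphorase/resazurin was added; resorufin fluorescence (525/598 nm) was read after 20 min.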
AmpC inh detg: blocks E. coli AmpC beta-lactamase in detergent assay; P00811; AmpC hydrolysis of nitrocefin, absorbance 480 nm, 0.01% Triton; Potency, µM (titrated, usually from 114 µM), without a hit: at the top dose activity change, negative = inhibition, usual class: inhibitors; 370,000 compounds, 0.041% hits;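 note: potency is the fitted concentration of half-maximal effect; 0% = no-compound wells and -100% = no-enzyme wells; nearly all actives have a fitted effect of over 25% in size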
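20 mM phosphate pH 7.0 + 0.01% (detergent screen) or 0.0001% Triton X-100; 5.3 nM AmpC reagent; cpd preinc 15 min RT; nitrocefin (800 uM stock) to start; A480 q20 s × 4 min; Activity was normalised to no-enzyme and no-compound control wells.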
SARS PLpro yeast-1: SARS-CoV PLP inhibition in yeast; S. cerevisiae expressing SARS-CoV PLpro, growth rescue; AID 485353; Potency, µM (top dose mostly 32.9 µM), for inactives: at the top dose activity, positive = growth rescue, usual class: activators; 330,000 compounds, 0.19% hits; calls by dose curve; note: potency is the fitted concentration of half-maximal effect; 0% is about no effect; nearly all actives have a fitted effect of over 55% in size
SARS PLpro yeast-2: Inhibits SARS-CoV PLP in yeast, hit validation; shares compounds with SARS PLpro yeast-1; calls only; 1,000 compounds, 19% hits; AID 652038; yeast expressing SARS-CoV PLpro, growth phenotype rescue; call rule not given here
Numbers without * were called inactive; i = inactive; u = inconclusive; x = not tested or not shown; + = active, no number; [ ] = another dose, or the depositor's remark. The list is not random: actives were taken first. Their share in the collection is about 1.1%. Unless noted, calls come from the whole dose curve; as a rule, active = well fitted curve in the direction sought with a large enough effect; inconclusive = small, poorly fitted or top-dose-only effect, or another doubt; inactive = no such curve, though single readings can be large; an effect the other way counts as inactive or inconclusive.

SMILES | AmpC inh no detg | FBPA Giardia inh | AmpC inh detg | SARS PLpro yeast-1 | SARS PLpro yeast-2
CCOC(=O)c1[nH]c2ccc(Cl)cc2c1NC(=O)c1nonc1C | -9% | 1% | -1% | u | +
CC1CCN(CCOc2ccccc2-c2ccccc2)CC1 | -10% | u | u | 8% | x
CC1CSc2ccccc2NC1=S (configuration not stated) | -18% | -28% | u | 10µM* | +
COc1cccc(NC(=O)COC(=O)CNS(=O)(=O)c2c(F)cccc2F)c1 | -28% | -10% | -12% | u | i
CCC(=O)NC(c1ccc(C)cc1)c1ccc2cccnc2c1O (configuration not stated) | -20% | -6% | -1% | u | i
CC(=O)c1ccc(N(C(=O)Cn2nnc3ccccc32)C(C(=O)NCc2ccccc2)c2ccccn2)cc1 (configuration not stated) | 34% | 10% | u | 18µM* | i
CCCOC(=O)N1CCN(/[N+]([O-])=N/Oc2ccc([N+](=O)[O-])cc2[N+](=O)[O-])CC1 | x | -5% | x | x | x
CCN(CC)c1ccc(/C=N/Nc2nc3ccccc3[nH]2)c(O)c1 | -26% | u | 4% | 10µM* | +
CCOc1ccc(OCC)c(NS(=O)(=O)c2ccc3c(c2)CCCN3C(C)=O)c1 | x | x | 1% | x | x
COc1cccc(/C=N/NC(=O)C(=O)Nc2ccccc2OC(F)(F)C(F)F)c1O | -27% | -19% | -12% | 3.5µM* | i
COc1cccc(C(Nc2ccccn2)c2oc(CO)cc(=O)c2O)c1 (configuration not stated) | -25% | u | -13% | 11µM* | i
Cc1ccc(C2C=C(c3ccc(Cl)cc3)Nc3nc(NC(=O)c4ccco4)nn32)cc1 (configuration not stated) | x | x | 5% | x | x
Cc1c(C)c2c(C)[nH]nc2oc1=O | -5% | 0% | -2% | u | i
CCCCOc1ccc(C(=O)NCC(=O)NC2CC2)cc1 | -15% | x | 0% | 11µM* | i
Cc1ccc2cc(CCNC(=O)C(C)C)c(=O)[nH]c2c1 | -93% | -3% | u | 1% | x
Cc1ccc(C(C(=O)NCc2ccccc2)N(Cc2cccs2)C(=O)c2ccc3c(c2)OCCO3)cc1 (configuration not stated) | -18% | -2% | u | u | i
O=C(OCC(=O)N1CCN(c2ccccc2)CC1)c1cccc(Cl)c1 | -1% | 3% | 4% | u | i
COc1ccc(C2=Nn3c(nnc3-c3ccccc3C)SC2)cc1 | x | 2% | x | x | x
COC(=O)C/C=C\[C@@H](C)[C@@H](/C=N\OC[C@@H](C)[C@H](OCc1ccccc1)C(C)C)NS(=O)(=O)c1ccc(C)cc1 | x | 0%[12.9 µM] | x | x | x
CC(C)C(=O)Nc1cccc(C(=O)Nc2nnc(C(C)(C)C)s2)c1 | -12% | 2% | -7% | u | i
CCCn1nc2cc(C(=O)NCc3ccc4c(c3)OCO4)ccc2c1OCC | -9% | 5% | 0% | 8% | x
Cc1ccc(/C=C/C(=O)OCC(=O)Nc2cccc(S(=O)(=O)N(C)C)c2)o1 | -19% | 1% | u | 3.2µM* | i
CCN(CC)S(=O)(=O)c1cccc(NC(=O)/C=C/c2cccc([N+](=O)[O-])c2)c1 | -28% | -3% | -2% | 20µM* | u
Cc1ccc2c(c1)N(C(=O)CCC(=O)NC1CCN(Cc3ccccc3)CC1)CC(C)O2 (configuration not stated) | 78% | 0% | u | u | i
Cc1ccc(SCCC(=O)Nc2c(C)n(C)n(-c3ccccc3)c2=O)cc1 | -3% | 1% | -2% | u | i
SMILES | AmpC inh no detg | FBPA Giardia inh | AmpC inh detg | SARS PLpro yeast-1 | SARS PLpro yeast-2
O=C(Nc1ccc(S(=O)(=O)Nc2ccccc2F)cc1)N1CCCCC1 | -14% | x | 7% | u | +
COc1ccc(OC)c(-c2c3cc(O)c(=O)cc-3oc3cc(O)c(O)cc23)c1 | 28µM* | u | -4% | u | +
Cc1oc2cc(OCc3cnn(-c4ccccc4)c3)ccc2c(=O)c1Oc1ccccc1F | -34% | 1% | u | 2.5µM* | i
C/C(=N\NC(=S)NC1CCCCC1)c1ccc(O)cc1 | -33% | -13% | 2% | 1% | x
CN1CCN(C(=O)c2ccc(S(=O)(=O)c3ccc(Br)cc3)cc2)CC1 | 45% | 3% | u | 11µM* | i
Clc1nc2sccn2c1/C=N/n1cnc2ccccc21 | -4% | 0% | 6% | u | i
CC(C)CN1CN(Cc2ccccc2)CNC1=S | -18% | 1% | -4% | 13µM* | +
CCCCCCOC(=O)C(C#N)c1nc2ccccc2nc1N1CCN(C)CC1 (configuration not stated) | 146% | 4% | u | u | i
CCSCCOC(=O)C1=C(C)NC(=O)NC1c1cc(OC)ccc1OC (configuration not stated) | -7% | 7% | -3% | u | i
COC(=O)c1ccc(OC(=O)c2cccnc2)cc1 | -2% | 4% | -9% | 16µM* | u
Cc1onc(-c2ccccc2)c1C(=O)NC(=S)NNC(=O)c1ccncc1 | -28% | u | -3% | 13µM* | i
O=C(c1cnc2n(c1=O)CCS2)N1CCCc2ccccc21 | -18% | 0% | u | -26% | x
CCCCS(=O)(=O)N1C2=NC(C(=O)OC)=C(C(=O)OC)[C@@H]3N(C)c4ccccc4[C@]23C[C@H]1C(=O)OC | x | 5%[12.9 µM] | x | x | x
COc1ccc2oc(=O)cc(CN3CCN(c4ccccc4F)CC3)c2c1 | x | x | 21% | x | x
O=C(CN1C(=O)/C(=C/c2ccco2)SC1=S)Nc1ccc(O)c(C(=O)O)c1 | -31% | x | -5% | 1% | x

Compound activity deposited in PubChem BioAssay by National Center for Advancing Translational Sciences (NCATS).
